The whole screen tested about 52,000 compounds, of which about 1,700 (3.3%) were called active. No stated cut-off is given here; in the data, active means survival mostly below about 52% (no sharp cut-off); inactive means mostly above about 56%. The entries come from a sample that favours actives as a whole.
The molecules below were run on Wild type (assay: growth inhibition of S. aureus wild type versus tarO mutant, primary screen, teichoic acid synthesis inhibitors, RN4220, OD600 (AID 463173)). Conditions: S. aureus RN4220 wild type/DeltatarO growth, OD600, 18 h, stronger effect = lower value, screened at 18.75 µg/mL (by protocol).
`CCOC(=O)c1cc(-c2ccccc2)n(CCCC(=O)Nc2ccc(C)cc2Cl)c1C` was tested, and the survival was 91% (inactive). With `COC(=O)CCN(C(=O)C1CCN(S(=O)(=O)c2c(C)noc2/C=C/c2ccccc2F)CC1)c1ccccc1` the survival was 126% (inactive). With `COc1ccccc1C(=O)N(Cc1nc(-c2cccc(C)c2)no1)C(C)C` the survival was 56% (inactive). `CCOC(=O)c1c(Nc2ccc(C)cc2)nnc(-c2ccccc2)c1-c1ccccc1` was tested, and the survival was 2% (active). With `COc1cccc(Nc2nc(-c3ccccc3)c3cc(C)ccc3n2)c1` the survival was 9% (active). With `COc1cc(NC(=O)c2sc3nc4n(c(=O)c3c2C)CCCCC4)cc(OC)c1OC` the survival was 80% (inactive). For `Cc1ccc2c(c1)c(=O)c(C(=O)c1ccncc1)cn2CC(=O)Nc1c(C)cccc1C`, the survival was 72% (inactive). For `COc1ccc(C(=O)Nc2nc3ccccc3n2CCOc2ccc(Cl)cc2)cc1`, the survival was 4% (active). For `COc1ccc(F)cc1S(=O)(=O)NCCc1sc2nc(-c3ccc(F)cc3)nn2c1C`, the survival was 57% (inactive). In the case of `Cc1ccc(OC(C)C(=O)NCC2(N3CCOCC3)CCCCC2)cc1C` (stereo unspecified), the survival is reported as 86% (inactive). With `CC1CCN(C(=O)CSc2nc3ccccc3nc2Cc2ccccc2)CC1` the survival was 73% (inactive). For `CCN(Cc1ccccc1)c1ncnc2c1cnn2-c1ccc(F)cc1`, the survival was 55% (inactive). In the case of `N#Cc1ccccc1NC(=O)Cn1cnc2onc(-c3cccc(F)c3)c2c1=O`, the survival is reported as 105% (inactive). With `CCN(CC)CCNC(=O)c1ccc2c(=O)n3nc(Nc4cccc(Cl)c4C)sc3nc2c1` the survival was 153% (inactive). `CNS(=O)(=O)c1cn(CC(=O)Nc2ccc(F)cc2F)cc1S(=O)(=O)NC` was tested, and the survival was -3% (active). In the case of `N#Cc1c(-n2ncnc2-c2ccc(Br)cc2)sc2c1CCCCC2`, the survival is reported as 2% (active). With `Cc1ccccc1CSc1nc2ccsc2c(=O)n1CCC(C)C` the survival was 74% (inactive). For `CCN(CC)c1nc(-c2ccc(C(C)(C)C)cc2)nc2ccccc12`, the survival was -2% (active). With `O=C(Nc1cccnc1Cl)c1cc(-c2ccc(Cl)cc2)on1` the survival was 83% (inactive). With `CCCN(C(=O)c1nn(-c2ccc(OC)c(Cl)c2)c(=O)c2c1c1ccccc1n2C)c1ccccc1F` the survival was 74% (inactive). In the case of `Cc1ccc(Cn2ccc(NC(=O)c3cc(-c4ccc(Cl)c(Cl)c4)on3)n2)cc1`, the survival is reported as 74% (inactive). In the case of `COc1cccc(C2CC(=O)Nc3c2c(=O)n(C)c2nc4ccccc4n32)c1OC` (stereo unspecified), the survival is reported as 67% (inactive). In the case of `COc1ccc(NC(=O)CSc2c3c(nc4ccc(Cl)cc24)CCCC3)cc1Cl`, the survival is reported as 75% (inactive). In the case of `CCOc1ccc(CCNC(=O)Cn2nnc(-c3ccccc3)n2)cc1OCC`, the survival is reported as 98% (inactive). `COc1cc(OC)cc(C(=O)Nc2cccc(-c3cn4ccsc4n3)c2)c1` was tested, and the survival was 1% (active). With `COc1cc(OC)c(NC2(c3ccccc3)C(=O)c3ccccc3C2=O)cc1Cl` the survival was 65% (inactive).
